DRD3 antagonist – blocks the human D3 dopamine receptor; P35462; max response, negative = inhibition, %; D3R cells, DiscoveRx beta-arrestin luminescence, antagonist mode; active compounds read low; actives 2.5% (n = 360,000); in the data active = max response below about -50%; inconclusive = no clear call, values can overlap the other calls; note: % is set by controls: 0 for no effect and ±100 for the full control effect
Target sequence (P35462 whole entry, looked up): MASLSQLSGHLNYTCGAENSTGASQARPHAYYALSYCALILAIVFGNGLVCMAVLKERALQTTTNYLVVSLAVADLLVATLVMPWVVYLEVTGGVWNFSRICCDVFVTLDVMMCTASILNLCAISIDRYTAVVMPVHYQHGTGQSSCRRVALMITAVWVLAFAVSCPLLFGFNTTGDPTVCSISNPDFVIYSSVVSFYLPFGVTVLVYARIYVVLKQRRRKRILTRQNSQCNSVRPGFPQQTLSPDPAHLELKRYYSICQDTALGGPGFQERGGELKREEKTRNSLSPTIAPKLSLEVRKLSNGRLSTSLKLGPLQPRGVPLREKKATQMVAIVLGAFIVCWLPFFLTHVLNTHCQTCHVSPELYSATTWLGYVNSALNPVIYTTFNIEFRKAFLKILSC
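Cells plated overnight at 1500 cells/well, then exposed to library compounds with dopamine controls for 90 minutes at 37 degrees C. DiscoveRx reagent added for 30–60 minutes at room temperature; luminescence read, quantitative HTS format.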
IL-1B inflam inh – inflammasome signaling inhibition, IL-1 beta readout; actives 4.7% (n = 360,000); activity change, % at 57.5 µM; AID 743279; THP-1 LPS/ATP IL-1B secretion, AlphaLISA, 16 h; active compounds read low; in the data active = activity change below about -50%; inconclusive = mostly about -30% to -49%; note: % is set by controls: 0 for no effect and ±100 for the full control effect
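THP-1 cells pretreated 1 hr with compounds (up to 57.5 uM final), then stimulated with LPS (250 ng/mL final) plus ATP (1.25 mM final); secreted IL-1B measured by AlphaLISA after 16 hr, decreased signal indicating inhibition.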
a7 integrin act – activators of alpha7 integrin expression for muscular dystrophy; alpha7betagal myoblasts, beta-gal FDG fluorescence, 48 h; Potency, µM (titrated, usually from 38.3 µM), inactives show at the top dose activation, usual class: activators; actives 0.064% (n = 350,000);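 note: potency is the fitted concentration of half-maximal effect; 100% = response of the positive control SU9516; nearly all actives have a fitted effect of over 60% in size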
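Alpha7betagal+/- myoblasts (passage 13) were plated 16-24 hr, then exposed to compounds (1:260 dilution of DMSO stock) for 48 hours at 37C. After MPER lysis, β-galactosidase reporter activity was read as FDG fluorescence (ex 480/em 540) after 30 minutes.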
ATXN viability – reduces viability in counter-screen for ATXN expression inhibitors. Potency, µM (titrated, usually from 56.7 µM), hits mostly cytotoxic. actives 0.49% (n = 400,000). S2 cells (HEK-293 line with an ATXN2-luciferase reporter) viability, CellTiter-Fluor protease fluorescence, 24 h; note: potency is the fitted concentration of half-maximal effect; nearly all actives have a fitted effect of over 40% in size
D3 ag – D3 dopamine receptor (human) agonism; D3R DiscoveRx beta-arrestin cells, luminescence, 90 min; max activation, %; actives 0.58% (n = 410,000); AID 652048; in the data active = max activation above about 30%; note: 0% is about no effect
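Agonist-mode cell screen: cells plated at 1500/well and incubated overnight at 37 °C, then exposed to library compounds for 90 min at 37 °C. Detection reagent was added for 30–60 min at room temperature, and luminescence was read.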
ATXN2 expr inh – inhibitors of ATXN2 expression | Potency, µM (titrated, usually from 57 µM), without a hit: top-dose activity change, negative = inhibition, usual class: inhibitors | HEK-293 ATXN2-luciferase reporter, luminescence, 24 h | actives 0.72% (n = 360,000); note: potency is the fitted concentration of half-maximal effect; % is set by controls: 0 for no effect and ±100 for the full control effect; nearly all actives have a fitted effect of over 55% in size
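ATXN2-luciferase reporter cells (luciferase flanked by upstream and downstream ATXN2 gene portions) were treated 24 h at 37 °C with compounds at up to 57 uM. SteadyGlo luminescence gave expression; GF-AFC fluorescence gave viability.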
The depositor's hits bear a star; i = inactive; ? = inconclusive; nt = not tested or not shown; ! = not confirmed by another sample. In the library only some 7% were active in any assay of this set; here they are far more common. Unless noted, calls come from the whole dose curve; as a rule, active = well fitted curve in the direction sought with a large enough effect; inconclusive = small, poorly fitted or top-dose-only effect, or another doubt; inactive = no such curve, though single readings can be large; an effect the other way counts as inactive or inconclusive.

SMILES | DRD3 antagonist | IL-1B inflam inh | a7 integrin act | ATXN viability | D3 ag | ATXN2 expr inh
COc1cccc(N2CCN(C(=O)CC(NC(=O)c3ccccc3)c3ccccc3)CC2)c1 (centres undefined) | -54.3* | -11.3 | 19.3% | i | -9.5 | 0.3%
CCN1CCN(S(=O)(=O)c2cc(OCC(=O)NC3CCCCC3)c(C)cc2Cl)CC1 | -70.5* | ? | -26.8% | i | -9.4 | -24.5%
Cc1cccc(C)c1NC(=O)CNC(=O)C(C)N1CCCCC1 (centres undefined) | 4.0 | 18.4 | 17.0% | i | 2.8 | -6.7%
CN(C)c1ccc(CNc2nc3cc(-c4ccc(F)cc4)sc3c(=O)n2C)cc1 | 17.1 | 9.6 | nt | i | -0.8 | 24.8%
C[n+]1cc2c3c(ccc2c2ccc4cc5c(cc4c21)OCO5)OCO3 | nt | nt | nt | 2.82µM* | -7.4 | 1.58µM*
O=C1S/C(=C\c2ccc(Cl)cc2)C(=O)N1CCn1cnnn1 | -8.5 | -61.5* | -21.9% | i | 1.4 | nt
Cc1ccc(NC(=O)CN(C)C(=O)c2n[nH]c(=O)c3ccccc23)cc1 | 8.0 | 9.2 | -22.9% | i | -6.9 | 5.0%
O=C(NCc1ccccc1)C1CCC(CNc2c(N3CCCCC3)c(=O)c2=O)CC1 (centres undefined) | -4.9 | 6.9 | 1.6% | i | -2.6 | 3.6%
CCOc1cccc(C(=O)Nc2ccccc2OC(F)F)c1 | 8.7 | -17.7 | 12.6% | i | 0.3 | 26.5%
CCCCCNC(=O)c1cn(CC)c2cc(N3CCN(C)CC3)c(F)cc2c1=O | ? | -84.9* | -20.6% | i | -28.9 | -25.9%
CCOc1cccc(N2CCN(CCNC(=O)Nc3ccc(C)cc3)CC2)c1C | ? | -68.0* | -60.2% | i | 59.3* | -25.0%
Cc1[nH]c2ccccc2c1/C=N/NC(=O)c1cccc(Br)c1 | 4.8 | -1.3 | 22.4% | i | -17.4 | 2.1%
O=C1/C(=C/c2cccnc2)SC(=S)N1c1ccc(O)cc1 | -14.7 | -99.0* | 0.0% | ? | 3.9 | 0.1%
OC(c1cccc(F)c1)c1ncc(-c2ccc(Oc3ccccc3)cc2)[nH]1 (centres undefined) | 34.9 | -23.1 | nt | ? | 4.9 | -23.1%
CC(=O)Nc1ccc(CN2CCN(c3cccc(C(F)(F)F)c3)CC2)cc1 | -92.1* | -8.3 | -17.1% | ? | -58.6 | -1.7%
Cc1ccc(CCNC(=O)C2CCCN(c3nnc(C)c4c(C)n(-c5ccccc5)nc34)C2)cc1 (centres undefined) | nt | nt | nt | ? | 7.0 | -13.4%
COc1ccc(-c2c(C)nn3c(N)c(-c4ccccc4)cnc23)cc1OC | 9.5 | ? | -43.2% | i | 14.8 | nt
Cc1ccc(NC(=O)C(Nc2ccccc2)c2ccccc2)cc1 (centres undefined) | 1.4 | -11.0 | 14.1% | i | -4.2 | -15.3%
COc1cccc(-n2nnc3c(=O)n(Cc4cccc(F)c4)cnc32)c1 | 3.9 | -54.9* | ? | i | -17.2 | 13.9%
Cc1ccc(-c2nn3c(C)nnc3s2)cc1NC(=O)c1ccc(-c2cccc(Cl)c2)o1 | 2.6 | 104.3 | 2.0% | ? | 7.2 | ?
Cc1ccc(N(C(=O)c2snc(C(N)=O)c2N)C(C(=O)NC2CCCC2)c2ccc(C)o2)cc1 (centres undefined) | 11.7 | -77.2* | ? | i | 5.7 | -12.1%
CN(CC1CCCO1)S(=O)(=O)c1ccc(C(=O)Nc2ccc(S(N)(=O)=O)cc2)cc1 (centres undefined) | -3.4 | 31.6 | 0.8% | i | 6.1 | -6.5%
COc1ccc2nc(N(CCN(C)C)C(=O)/C=C/c3cccs3)sc2c1 | -1.0 | -67.5* | 0.0% | ? | -12.5 | nt
CC1CCCC(NS(=O)(=O)c2cccc3nsnc23)C1C (centres undefined) | -15.4 | -1.7 | 19.8% | i | -0.3 | -7.7%
C=C1[C@@H](O)[C@H](Cc2ccccc2)N(Cc2ccccc2Br)S1(=O)=O | -13.2 | -102.0* | -38.8% | 17.8µM* | -26.3 | 20µM*
SMILES | DRD3 antagonist | IL-1B inflam inh | a7 integrin act | ATXN viability | D3 ag | ATXN2 expr inh
CC(=O)Nc1ccc(S(=O)(=O)N2CCN(C(=O)N3CCCC3)CC2)cc1 | 5.6 | 7.1 | 6.9% | i | 2.5 | 2.7%
O=C(Nc1ccc2c(c1)OCCO2)C(c1cc2ccccc2o1)N1CCN(c2ccc(F)cc2)CC1 (centres undefined) | 0.0 | -6.7 | nt | i | -7.3 | 28.4%
CC(C)CN(C(=O)CSc1nc(-c2ccccc2)cn1N)c1c(N)n(Cc2ccccc2)c(=O)[nH]c1=O | -6.1 | -8.8 | 9.6% | i | -8.2 | 36.7%
CCN(CC)S(=O)(=O)c1ccc(-c2nnc(SCC(=O)N3CCOCC3)o2)cc1 | -63.5* | 0.0 | -1.6% | i | -7.1 | 4.9%
CC(=O)Nc1ccc(NC(=O)c2cc(-c3cc(F)ccc3OCC3CCCO3)n[nH]2)cc1 (centres undefined) | 13.0 | -18.5 | nt | i | 14.1 | 9.8%
CCCCNc1c(-c2ccc(-c3ccc(C(C)=O)cc3)c(OC)c2)nc2cnccn12 | 73.5 | -0.4 | -0.2% | nt | 18.9 | 0.0%
COc1ccc(NC(=S)Nc2ncccc2C)c(OC)c1 | 11.4 | -77.8* | -47.1% | i | 1.1 | 34.0%
O=C(NNc1c2ccccc2nc2ccccc12)c1ccccc1O | -9.2 | -12.3 | -24.9% | nt | 0.4 | ?
CC1(C(=O)NS(=O)(=O)C2CC2)CCCN(C(=O)c2cccc(C(F)(F)F)c2)C1 (centres undefined) | 0.0 | 39.6 | nt | i | -3.2 | 4.1%
COc1ccc(C(CNC(=O)C(C)(C)Oc2ccc(Cl)cc2)N2CCCC2)cc1 (centres undefined) | -114.3* | -5.5 | 21.1% | i | -4.3 | nt
COc1ccc(NC(=O)c2oc3ccc(S(=O)(=O)N4CCC5(CC4)OCCO5)cc3c2C)cc1Cl | nt | nt | nt | nt | 24.4 | nt
Cc1sc(NC(=O)CN2CCCC2)nc1-c1ccc2c(c1)CCN2C(=O)c1cccc(F)c1 | 14.3 | -66.3* | -76.7% | ? | 5.6 | ?
COc1cc(/C=N/N=C2/C(=O)Nc3ccccc32)cc(OC)c1O | -83.7* | ? | 3.4% | i | -25.3 | 5.4%
C=CC(=O)N1C/C(=C/c2ccccc2)C(=O)/C(=C\c2ccccc2)C1 | -62.3* | -102.6* | -44.8% | 9.47µM* | -18.7 | 6.7µM*
CC1(Oc2cccc(F)c2)CCN(Cc2csc3ccccc23)C1 (centres undefined) | -106.0* | 2.4 | nt | i | -11.3 | 5.0%
COC(=O)c1ccc2nc(-c3ccc(Cl)cc3)c(CC3CCCCC3)n2c1 | 12.1 | 53.3 | nt | i | 8.7 | 19.0%
COc1ccc(-c2cc(-c3ccccc3)n[nH]2)c(O)c1 | 10.1 | -92.7* | -4.5% | ? | -1.3 | 132.1%
NCC1CCN(c2nc3ccccc3c3c2CCCC3)CC1 | -2.6 | -94.8* | -55.6% | 28.2µM* | -4.6 | ?
CN(C)S(=O)(=O)c1ccc(Cl)c(NC(=O)COC(=O)CCSc2ccccc2)c1 | 0.0 | 33.6 | 0.0% | i | 1.4 | -8.0%
